Measurements: PubChem BioAssay (NCATS)
Results filed as inconclusive are left out. Calls of active or inactive are those of the source. Unless noted, calls follow the shape of the dose curve; as a rule, active = well fitted curve in either direction with a large enough effect (not every such curve was filed as active); inconclusive = small, poorly fitted or top-dose-only effect, or another doubt; inactive = flat fitted curve, though single readings scatter.

What was measured:
[1] = AP1 Signaling Pathway (AID 357); conditions: ME-180 AP-1-bla reporter, EGF-induced, beta-lactamase ratio, 5 h; at 17.2 µM (top of the series) unless noted;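 also: ME-180 reporter cells stimulated with EGF at its EC50 level; % is scaled to controls: 0 for no effect and ±100 for the full control effect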
Outline: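 In this screen, ME-180 cells in Opti-MEM with 0.5% dialyzed FBS received EC50 EGF and compound titrations for 5 h. AP-1 reporter beta-lactamase was detected via CCF4 ratio, giving AC50 for positive and negative modulators.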

[2] = NFAT Signaling Pathway (AID 444); conditions: Jurkat NFAT-bla M1, carbachol, beta-lactamase ratio, 5 h; at 17.2 µM (top of the series) unless noted;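 also: carbachol stimulus at about its EC50 of 1 µM final; % is scaled to controls: 0 for no effect and ±100 for the full control effect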
Outline: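 Jurkat cells with NFAT-driven β-lactamase reporter and co-expressed M1 receptor, stimulated with carbachol (final 1 uM, ~EC50), compound titration, 5 h at 37 °C. CCF4 loaded 1 h at RT; 460/530 nm ratio gave %activity and AC50.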

[3] = Stat Signaling Pathway (AID 446); conditions: ME-180 SIE beta-lactamase reporter, IL-6 stimulated, 5 h; at 17.2 µM (top of the series) unless noted;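 also: ME-180 cervical cancer cells given 40 pM IL-6 alongside compound; SIE-controlled beta-lactamase reporter measured as 460/530 nm FRET emission ratio; % is scaled to controls: 0 for no effect and ±100 for the full control effect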
Outline: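 ME-180 cells carrying a SIE-driven beta-lactamase reporter are stimulated with 40 pM IL-6 for 5 h at 37C in the presence of compound. The 460/530 nm FRET substrate ratio is read after 2.5 h at RT. Data are normalised to 300 pM IL-6 and to 125 nM JAK inhibitor controls.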

[4] = target: Glucocorticoid receptor (Homo sapiens) (UniProt P04150); assay: GR-GFP Redistribution (AID 450;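 active = compounds whose dose series gives a full or clear partial fitted curve of increased nuclear translocation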; also: potency is read from the fitted curve at half-maximal effect)
Glucocorticoid receptor (Homo sapiens), sequence (P04150 whole entry, looked up): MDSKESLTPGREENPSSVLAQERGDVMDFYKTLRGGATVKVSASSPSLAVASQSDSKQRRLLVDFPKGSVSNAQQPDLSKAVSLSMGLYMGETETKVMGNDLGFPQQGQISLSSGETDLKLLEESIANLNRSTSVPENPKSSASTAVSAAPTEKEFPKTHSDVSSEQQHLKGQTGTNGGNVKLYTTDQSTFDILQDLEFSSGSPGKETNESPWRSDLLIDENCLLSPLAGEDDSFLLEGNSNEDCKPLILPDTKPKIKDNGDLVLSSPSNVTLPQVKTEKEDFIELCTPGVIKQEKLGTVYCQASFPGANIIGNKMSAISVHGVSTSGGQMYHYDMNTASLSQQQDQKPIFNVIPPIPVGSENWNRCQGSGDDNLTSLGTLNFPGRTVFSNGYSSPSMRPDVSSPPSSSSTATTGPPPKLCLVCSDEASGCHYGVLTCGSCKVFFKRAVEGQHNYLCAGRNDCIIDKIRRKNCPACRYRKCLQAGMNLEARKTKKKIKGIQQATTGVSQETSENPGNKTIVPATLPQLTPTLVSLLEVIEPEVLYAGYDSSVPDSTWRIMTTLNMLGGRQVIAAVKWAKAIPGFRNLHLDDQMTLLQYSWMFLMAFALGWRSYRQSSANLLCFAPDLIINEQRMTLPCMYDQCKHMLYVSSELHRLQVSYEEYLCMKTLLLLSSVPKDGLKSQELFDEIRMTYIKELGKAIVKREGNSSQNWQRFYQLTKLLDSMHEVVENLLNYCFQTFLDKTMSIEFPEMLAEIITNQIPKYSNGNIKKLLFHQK

CCOC(=O)C1CCN(C(C)=C2C(=O)c3ccccc3C2=O)CC1
inactive: activity change, negative = inhibition [1] 2.67% | activity change, negative = inhibition [2] 4.7% | activity, negative = inhibition [3] 1.52% | Potency [4]

Cn1c(=O)c2c(nc(NCc3ccc4c(c3)OCO4)n2Cc2ccccc2)n(C)c1=O
inactive: activity change, negative = inhibition [1] -13.1% | activity change, negative = inhibition [2] 6.4% | activity, negative = inhibition [3] -25% | Potency [4] > 20.6 µM

CCC(NC(=O)Nn1cnnc1)(C(F)(F)F)C(F)(F)F
inactive: activity change, negative = inhibition [1] 21.2% | activity change, negative = inhibition [2] -0.332% | activity, negative = inhibition [3] 5.97% | Potency [4] > 20.6 µM

c1ccc(-c2nc(NCC3CCCO3)c3ccccc3n2)nc1 (centres undefined)
inactive: activity change, negative = inhibition [1] -1.55% | activity change, negative = inhibition [2] -27.7% | activity, negative = inhibition [3] -6.67% | Potency [4] > 20.6 µM

Cc1ccc(N2CN=c3s/c(=C\c4cccnc4)c(=O)n3C2)cc1
inactive: activity change, negative = inhibition [1] -7.29% | activity change, negative = inhibition [2] -22.3% | activity, negative = inhibition [3] -5.47% | Potency [4] > 20.6 µM

C=CCOc1ccc(/C(O)=C2/C(=O)C(=O)N(CCCN3CCOCC3)C2c2ccc(OC)cc2)cc1 (centres undefined)
inactive: activity change, negative = inhibition [1] -6.96% | activity change, negative = inhibition [2] 8.61% | activity, negative = inhibition [3] -4.29% | Potency [4] > 20.6 µM

Clc1ccc2[nH]c3c(NCCCN4CCOCC4)ncnc3c2c1
inactive: activity change, negative = inhibition [1] 17% | activity change, negative = inhibition [2] -2.05% | activity, negative = inhibition [3] -2.1% | Potency [4] > 20.6 µM

Cc1cc(=O)oc(C)c1C(=O)N[C@@H]1CCCCNC1=O
inactive: activity change, negative = inhibition [1] 9.85% | activity change, negative = inhibition [2] 9.68% | activity, negative = inhibition [3] 9.42% | Potency [4] > 20.6 µM

CCOC(=O)c1cc2c(=O)n3ccccc3nc2n(Cc2ccccc2Cl)c1=N
inactive: activity change, negative = inhibition [1] -18.6% | activity change, negative = inhibition [2] 1.14% | activity, negative = inhibition [3] 2.43% | Potency [4] > 20.6 µM

Cc1occc(=O)c1OC(=O)Nc1ccccc1
inactive: activity change, negative = inhibition [1] 9.9% | activity change, negative = inhibition [2] 1.25% | activity, negative = inhibition [3] 7.55% | Potency [4] > 20.6 µM

COc1ccc(C(=O)c2ccc(N3CCOCC3)cc2)c(OC)c1
inactive: activity change, negative = inhibition [1] -17.3% | activity change, negative = inhibition [2] 13.3% | activity, negative = inhibition [3] 1.25% | Potency [4] > 20.6 µM

CC(C)CCOc1ccc(Cl)cc1CN1CCOCC1
inactive: activity change, negative = inhibition [1] 26.6% | activity change, negative = inhibition [2] 5.23% | activity, negative = inhibition [3] 9.43% | Potency [4] > 20.6 µM

CCCOc1ccc(/C(O)=C2/C(=O)C(=O)N(CCN(C)C)C2c2ccc(OC)c(OC)c2)cc1 (centres undefined)
inactive: activity change, negative = inhibition [1] -7.95% | activity change, negative = inhibition [2] 5.84% | activity, negative = inhibition [3] -1.07% | Potency [4] > 20.6 µM

COc1ccccc1-c1cc(-c2cc(Cl)ccc2O)n[nH]1
inactive: activity change, negative = inhibition [1] 5.68% | activity change, negative = inhibition [2] 2.8% | activity, negative = inhibition [3] 8.92% | Potency [4] > 20.6 µM

CCOC(=O)CSc1nc2ccccc2c(=O)n1C
inactive: activity change, negative = inhibition [1] -12.5% | activity change, negative = inhibition [2] -11.5% | activity, negative = inhibition [3] 1.58% | Potency [4] > 20.6 µM

COC(=O)C1=C(N)Oc2cc(C)[nH]c(=O)c2C1c1ccncc1 (centres undefined)
inactive: activity change, negative = inhibition [1] -8.66% | activity change, negative = inhibition [2] 2.47% | activity, negative = inhibition [3] -7.56% | Potency [4] > 20.6 µM

COc1ccc2c(c1)n([O-])c1c([n+]2=O)CCC1
inactive: activity change, negative = inhibition [1] 13.4% | activity change, negative = inhibition [2] -5.03% | activity, negative = inhibition [3] 7.82% | Potency [4] > 20.6 µM

O=C1[C@@H]2[C@H](C(=O)N1O)[C@H]1C=C[C@@H]2C1
inactive: activity change, negative = inhibition [1] 5.39% | activity change, negative = inhibition [2] -15.3% | activity, negative = inhibition [3] 10.4% | Potency [4] > 20.6 µM

COc1ccc2c(c1OC)C(=O)N1c3ccccc3SC21 (centres undefined)
inactive: activity change, negative = inhibition [1] 2.44% | activity change, negative = inhibition [2] 6% | activity, negative = inhibition [3] -2.16% | Potency [4] > 20.6 µM

O=C(O)c1cc2sccc2s1
inactive: activity change, negative = inhibition [1] -0.721% | activity change, negative = inhibition [2] -6.24% | activity, negative = inhibition [3] 2.27% | Potency [4] > 20.6 µM

COc1ccc(N/C(=N\c2nc(C)cc(C)n2)NC(=O)C(C)C)cc1OC
inactive: activity change, negative = inhibition [1] -12.4% | activity change, negative = inhibition [2] 21.2% | activity, negative = inhibition [3] -1.06% | Potency [4] > 20.6 µM

CCN(CC)CCN1C(=O)C(=O)/C(=C(/O)c2ccc(Cl)cc2)C1c1ccncc1 (centres undefined)
inactive: activity change, negative = inhibition [1] -3.59% | activity change, negative = inhibition [2] 22.9% | activity, negative = inhibition [3] 7.2% | Potency [4] > 20.6 µM

OCCOCCNc1ncnc2c1cnn2-c1ccccc1
inactive: activity change, negative = inhibition [1] 7% | activity change, negative = inhibition [2] 1.59% | activity, negative = inhibition [3] -1.47% | Potency [4] > 20.6 µM

COCc1[nH]nc2c1C(c1ccccc1OC)C(C#N)=C(N)O2 (centres undefined)
inactive: activity change, negative = inhibition [1] -14.7% | activity change, negative = inhibition [2] -26.9% | activity, negative = inhibition [3] -17.1% | Potency [4] > 20.6 µM

CCNc1nc(NC(C)C)nc(N(C#N)C(C)C(=O)N(C)C)n1 (centres undefined)
inactive: activity change, negative = inhibition [1] -3.35% | activity change, negative = inhibition [2] 0.731% | activity, negative = inhibition [3] 0.0609% | Potency [4] > 20.6 µM

Cc1cccc(C)c1N1C(=O)C2ON(c3ccccc3)C(c3ccncc3)C2C1=O (centres undefined)
inactive: activity change, negative = inhibition [1] 1.5% | activity change, negative = inhibition [2] 11.5% | activity, negative = inhibition [3] -5.83% | Potency [4] > 20.6 µM
